From PubChem
Hits are enriched below; roughly 6.8% of the tested compounds scored in any of these assays.
C diff HTS: C. difficile growth inhibitors, primary screen, HTS; Clostridium difficile clinical isolate growth, OD600, 24 h; active compounds read low; growth activity, negative = inhibition, % at 16 µg/mL (by protocol); 86,000 compounds, 0.25% hits; AID 1259249, 2017;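 active means mean growth activity at or below -80% and every replicate also at or below -80%; inconclusive means mean at or below -80% but some replicate above -80%; inactive means mean growth activity above -80%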;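 further: 0% = DMSO wells and -100% = levofloxacin 16 µg/mL wells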
Pf Dd2 inh: P. falciparum Dd2 growth inhibitors, primary screen, SYBR Green fluorescence, single dose replicates; 72 h; active compounds read low; activity change, % at 10 µM; 94,000 compounds, 2.3% hits; in the data active means activity change below about -80%; inconclusive means no clear call, values can overlap the other calls
T cruzi growth-1: T. cruzi intracellular proliferation inhibitors, primary screen, cell-based, beta-gal Tulahuen parasites, NIH3T3 host, luminescence; AID 624255, 2012; inhibition, % at 8.34 µM; T. cruzi beta-gal in NIH3T3, GalScreen luminescence, 90 h; 77,000 compounds, 5.9% hits;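 active means mean inhibition above about 93%, with at least 55% of replicates each passing it, limit read from the data, passing the limit was not always enough; inconclusive means only one of those two conditions holds; inactive means neither condition holds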
T cruzi growth-2: T. cruzi intracellular proliferation inhibitors, confirmation, cell-based, NIH3T3 host, beta-gal parasite, luminescence, cherry-pick. shares compounds with T cruzi growth-1. T. cruzi beta-gal in NIH3T3, GalScreen luminescence, 90 h. inhibition, % at 8.35 µM. 5,600 compounds, 72% hits. AID 651739, 2012;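 active means mean replicate inhibition above about 95% and at least 55% of replicates individually reaching it, limit read from the data; inconclusive means only one of the two criteria is met; inactive means neither criterion is met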
T cruzi growth-3: inhibitors of intracellular T. cruzi replication, confirmation, NIH3T3 host cells, beta-gal parasites, cherry-pick, set 2. shares compounds with T cruzi growth-1. T. cruzi beta-gal in NIH3T3, GalScreen luminescence, 90 h. inhibition, % at 2.09 µM. 5,600 compounds, 21% hits;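 active means mean inhibition above about 95%, with at least 55% of replicates also reaching it, limit read from the data; inconclusive means meets just one of the two conditions; inactive means meets neither condition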;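 further: plate controls were neutral control median for no effect and positive control median for full effect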
NIH3T3 tox: cytotoxicity in mouse NIH/3T3 fibroblasts, confirmation, cytotoxicity control for T. cruzi proliferation inhibitor project, cell-based, cherry-pick, single point; shares compounds with T cruzi growth-1; NIH/3T3 viability, CellTiter-Glo ATP luminescence, 90 h; cytotoxicity (signal decrease), % at 8.35 µM; 5,600 compounds, 14% hits; AID 651742, 2012;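 active means mean signal decrease across replicates above about 35% based on untreated-well scatter, with enough replicates individually passing, limit read from the data; inconclusive means no rule stated though some were filed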;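 further: 0% = median of neutral control wells and 100% = median of positive control wells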
NIH3T3 tox 2: NIH/3T3 fibroblast cytotoxicity, confirmation, cytotoxicity control, cell-based, cherry-pick, single point, set 2. shares compounds with T cruzi growth-1. NIH/3T3 viability, CellTiter-Glo ATP luminescence, 90 h. inhibition, % at 24.9 µM. 5,600 compounds, 56% hits. AID 651744, 2012;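 active means mean loss of cell viability signal at or above a set limit, and enough replicates individually reaching it; inconclusive means meets only the mean limit or only the replicate share; inactive means meets neither condition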;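 further: 0% = median of neutral control wells and 100% = median of positive control wells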
* marks the source's active call; other numbers are inactive results; ? = inconclusive; · = no result shown.

SMILES	C diff HTS	Pf Dd2 inh	T cruzi growth-1	T cruzi growth-2	T cruzi growth-3	NIH3T3 tox	NIH3T3 tox 2
O=C(c1ccccc1)N1CC[C@H]2[C@H](CO)Nc3ccc(C#Cc4ccccc4F)cc3[C@H]21	18.0	-44.6	·	·	·	·	·
O=C(C[C@H]1C[C@@H]2c3cc(NC(=O)c4ccc5c(c4)OCO5)ccc3O[C@@H]2[C@H](CO)O1)NCc1ccc(Oc2ccccc2)cc1	-5.0	-18.4	176.7*	98.7*	38.2	-15.0	44.8*
C[C@@H]1CN([C@@H](C)CO)C(=O)c2cc(NC(=O)Nc3ccc(F)cc3)ccc2O[C@@H](C)CCCCO[C@@H]1CN(C)S(=O)(=O)c1cccs1	-2.9	-70.8	-51.1	·	·	·	·
C[C@@H]1CN([C@H](C)CO)C(=O)c2cc(NS(=O)(=O)c3ccc(Cl)cc3)ccc2O[C@@H](C)CCCCO[C@@H]1CN(C)CC1CCCCC1	0.7	-58.5	91.5	·	·	·	·
Cc1ccc(S(=O)(=O)Nc2ccc3c(c2)C(=O)N([C@H](C)CO)C[C@H](C)[C@H](CN(C)CC2CCCCC2)OCCCC[C@H](C)O3)cc1	16.7	-57.6	?	99.7*	93.7	7.9	102.3*
N#C[C@H]1[C@H](c2ccc(C#CCC3CCCC3)cc2)[C@H](CO)N1C(=O)CN1CCOCC1	-4.2	-13.2	83.3	·	·	·	·
CC(C)CC#Cc1ccc2c(c1)O[C@@H](CN(C)C(=O)NC1CCCC1)[C@@H](C)CN([C@H](C)CO)S2(=O)=O	-10.2	-27.7	119.3*	105.5*	93.8	-2.9	101.9*
Cc1ccc(S(=O)(=O)N(C)C[C@H]2OCCCC[C@@H](C)Oc3ccc(NC(=O)Nc4ccc(C(F)(F)F)cc4)cc3C(=O)N([C@@H](C)CO)C[C@H]2C)cc1	-3.6	-53.6	·	·	·	·	·
CCCNC(=O)N1[C@@H](C#N)[C@@H](c2ccc(-c3cccc(OC)c3)cc2)[C@@H]1CO	7.2	-34.9	97.9*	99.4*	38.7	16.3	51.5*
C[C@H](CO)N1C[C@H](C)[C@H](CN(C)Cc2ccc3c(c2)OCO3)Oc2c(NC(=O)c3ccncc3)cccc2C1=O	0.4	2.3	97.3*	85.4	78.2	2.5	16.4
CCCNC(=O)Nc1ccc2c(c1)C(=O)N(C)C[C@H](OC)[C@H](C)CN(Cc1cncnc1)[C@H](C)CO2	-3.4	18.2	7.9	·	·	·	·
O=C(c1cccc(F)c1)N1CCCCN2[C@@H](CO)[C@@H](c3ccc(-c4ccncc4)cc3)[C@@H]2C1	-5.6	8.4	81.5	·	·	·	·
C[C@@H]1CN([C@H](C)CO)C(=O)c2cccc(NC(=O)Nc3cccc4ccccc34)c2O[C@H]1CN(C)C(=O)Nc1ccc(F)cc1	-0.7	-52.8	99.0*	103.1*	59.6	4.7	21.2
CCC(=O)NC[C@@H]1[C@H](c2ccccc2)[C@@H](CO)N1C(=O)C1CCC1	1.7	11.6	-4.3	·	·	·	·
COc1ccc(NC(=O)Nc2ccc3c(c2)C(=O)N([C@H](C)CO)C[C@@H](C)[C@@H](CN(C)CC2CCCCC2)OCCCC[C@H](C)O3)cc1	-7.6	-74.7	90.9	·	·	·	·
O=C(C[C@@H]1CC[C@@H](NC(=O)Nc2ccc(C(F)(F)F)cc2)[C@H](CO)O1)NCCN1CCCC1	·	5.8	-33.0	·	·	·	·
C[C@@H]1CCCCO[C@@H](CN(C)C(=O)Nc2ccc(C(F)(F)F)cc2)[C@@H](C)CN([C@H](C)CO)C(=O)c2cc(NC(=O)C3CCCCC3)ccc2O1	-3.1	-68.7	101.4*	106.8*	76.1	13.7	-5.1
C[C@@H]1CN([C@H](C)CO)C(=O)c2c(c3ccccc3n2C)-c2ccccc2CO[C@@H]1CN(C)C	-2.2	-20.6	?	-16.0	-9.9	-17.9	1.4
C[C@H](CO)N1C[C@H](C)[C@H](CN(C)C(=O)C2CCCCC2)Oc2cc(C#CCN(C)C)ccc2S1(=O)=O	1.9	-19.9	·	·	·	·	·
O=C(Nc1ccccc1F)N1C[C@@H]2[C@H](c3ccccc31)[C@@H](CO)N2C(=O)C1CC1	-2.1	12.4	-8.7	·	·	·	·
COc1ccc(NC(=O)Nc2ccc3c(c2)C(=O)N([C@H](C)CO)C[C@H](C)[C@@H](CN(C)C(=O)Nc2ccc(C(F)(F)F)cc2)OCCCC[C@@H](C)O3)cc1	-7.7	-66.3	112.3	·	·	·	·
COc1ccc(NC(=O)Nc2ccc3c(c2)C(=O)N([C@H](C)CO)C[C@H](C)[C@@H](CN(C)C)OCCCC[C@@H](C)O3)cc1	0.5	16.7	3.3	·	·	·	·
C[C@@H]1CN([C@H](C)CO)S(=O)(=O)c2ccc(C#CC3CC3)cc2O[C@H]1CN(C)Cc1cncnc1	·	-15.3	51.1	·	·	·	·
N#Cc1ccc(-c2ccc3c(c2)[C@@H]2[C@@H](CCN2C(=O)C2CC2)[C@H](CO)N3)cc1	-13.5	15.2	96.8*	105.9*	83.1	-2.5	14.9
Cc1ccc(S(=O)(=O)Nc2ccc3c(c2)CC(=O)N([C@@H](C)CO)C[C@H](C)[C@H](CN(C)C(=O)Nc2ccc4c(c2)OCO4)O3)cc1	6.6	25.9	21.9	·	·	·	·
SMILES	C diff HTS	Pf Dd2 inh	T cruzi growth-1	T cruzi growth-2	T cruzi growth-3	NIH3T3 tox	NIH3T3 tox 2
CC=Cc1ccc2n(c1=O)C[C@H]1[C@H](CO)[C@@H](C(=O)NCc3ccccc3)N(S(C)(=O)=O)[C@@H]21 (mixture of isomers)	-2.1	-4.3	58.9	·	·	·	·
O=C(C[C@H]1C[C@@H]2c3cc(NC(=O)NC4CCCC4)ccc3O[C@@H]2[C@H](CO)O1)NCc1cccnc1	3.1	-5.7	·	·	·	·	·
C/C=C/c1ccc2c(c1)O[C@H](CN(C)Cc1cncnc1)[C@@H](C)CN([C@H](C)CO)S2(=O)=O	0.4	14.1	·	·	·	·	·
CC(C)C#Cc1ccc2c(c1)O[C@@H](CN(C)CC1CCCC1)[C@H](C)CN([C@H](C)CO)S2(=O)=O	5.6	-47.5	92.0*	104.5*	98.1*	54.8*	104.5*
COc1ccc(S(=O)(=O)N(C)C[C@@H]2Oc3ncc(C#CC4(O)CCCC4)cc3C(=O)N([C@@H](C)CO)C[C@@H]2C)cc1	1.7	-17.3	50.4	·	·	·	·
Cc1ccc(-c2ccc3c(c2)O[C@@H](CN(C)C(=O)Nc2ccc(F)cc2)[C@H](C)CN([C@@H](C)CO)S3(=O)=O)cc1	-18.2	-4.5	119.1*	95.3*	42.1	43.2*	35.3*
N#Cc1cccc(-c2ccc([C@H]3[C@@H](CO)N4CCCCN(C(=O)Nc5cccc(F)c5)C[C@@H]34)cc2)c1	8.9	4.6	123.2*	104.9*	89.4	3.6	-2.0
CN(C)CCCNC(=O)C[C@@H]1CC[C@@H]2[C@@H](COc3ccc(NS(C)(=O)=O)cc3C(=O)N2C)O1	12.3	20.4	-10.7	·	·	·	·
